Our source for the corrected activity, negative = more killing and z-score values is PubChem BioAssay AID1508625 (Wald Lab, School of Medicine, Case Western Reserve …, 2021).

This assay is described as follows: enhancers of NK cell killing of ovarian tumor cells, primary screen, imaging, OVCAR3, primary NK cells, calcein-AM imaging (AID 1508625).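 Further: compound given to NK cells 16 h before adding targets at 1.5 to 1 ratio.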 Particulars: OVCAR3 lysis by primary NK cells, at 5 µM; z-score: measured here: robust Z-score, single-point normalisation.

As to `O=C(c1ccc2c(=O)n(-c3ccc(F)cc3)c(=S)[nH]c2c1)N1CCc2ccccc2C1`, the corrected activity, negative = more killing is -0.906% and the z-score was -0.288.
`COc1ccc(-c2cc(C(=O)NN=Cc3ccncc3)[nH]n2)cc1`: the corrected activity, negative = more killing is 2.36% and the z-score was 1.03.
On to `CCC(Sc1nc(C)cc(C)n1)C(=O)Nc1nnc(C)s1` (stereo not drawn), for which the corrected activity, negative = more killing is -9.03% and the z-score was -2.8.
`CCCCN(C(=O)c1cnc2n(c1=O)CCS2)c1ccccc1`: the corrected activity, negative = more killing is -5.28% and the z-score was -1.68.
On the same counts, the results for `COc1ccc(CNC(=O)CSc2nc3cc(Cl)ccc3s2)cc1` are -1.73% and -0.516.
Regarding `COc1ccccc1N1CCN(C(=O)NC2CCCCC2)CC1`, the corrected activity, negative = more killing is -0.143% and the z-score is -0.0428.
As to `N#Cc1c(NC(=O)CN2C(=O)C3CC=C(Cl)CC3C2=O)sc2c1CCC2` (stereo not drawn), the corrected activity, negative = more killing was -0.241% and the z-score is -0.0746.
The matching figures for `COC(=O)CCC(=O)NNC(=O)c1ccc(Br)cc1`: -3.77% and -1.49.
As for `O=C(NCCc1ccccc1Cl)C1CC(=O)N(C2CCCCC2)C1` (stereo not drawn), the corrected activity, negative = more killing is -2.73% and the z-score was -1.04.
`O=C(Oc1ccccc1C(=S)N1CCOCC1)c1ccc(Br)cc1`: the corrected activity, negative = more killing was -4.68% and the z-score is -1.45.
On to `COc1ccc(CN2c3cccc[n+]3CC2(O)c2ccc(Cl)cc2)cc1` (stereo not drawn), for which the corrected activity, negative = more killing is 0.199% and the z-score was 0.0419.
For `CCCC(=O)Nc1cc(-c2nc3ccc(C)cc3o2)ccc1Cl`, the corrected activity, negative = more killing is -2.67% and the z-score was -1.43.
Take `CSc1nnc2c(n1)OC(c1ccc(OCC(=O)O)cc1)Nc1ccccc1-2` (stereo not drawn): the corrected activity, negative = more killing is -2.58% and the z-score is -0.915.
Consider `COc1cc(NC(=O)c2cccs2)ccc1NC(=O)c1ccccc1Cl`, for which the corrected activity, negative = more killing was -4.46% and the z-score is -2.48.
In the case of `CC1(C)CC(=O)C(CCC(=O)c2ccccc2)C(C)(C)N1` (stereo not drawn), the corrected activity, negative = more killing was -2.46% and the z-score was -0.733.
As for `CCC1CCCCN1C(=O)c1cc2c(=O)n3ccccc3nc2s1` (stereo not drawn), the corrected activity, negative = more killing was -5.2% and the z-score was -1.47.
Regarding `Cc1oc2c(C)c3oc(=O)c(C)c(C)c3cc2c1-c1ccccc1`, the corrected activity, negative = more killing is -1.87% and the z-score is -0.558.
`COc1cc(C(=S)N2CCCCC2)cc(OC)c1OC(=O)c1cccc2ccccc12`: the corrected activity, negative = more killing was -9.1% and the z-score was -3.43.
In the case of `CCOc1ccccc1C(=O)N1CCN(c2ccccc2OCC)CC1`, the corrected activity, negative = more killing was -2.5% and the z-score is -1.03.
Take `Brc1ccc(SCCc2nc3ccccc3o2)cc1`: the corrected activity, negative = more killing was -4.19% and the z-score was -1.56.
Take `CCC(SC1=NCCS1)C(=O)Nc1ccc(S(N)(=O)=O)cc1` (stereo not drawn): the corrected activity, negative = more killing is -2.81% and the z-score is -1.06.
The matching figures for `CN1C(=O)c2ccccc2C(C(=O)Nc2ccc3c(c2)OCCO3)C1c1cccs1` (stereo not drawn): -7.21% and -1.79.
Take `Cc1ccc(NC(=O)CSc2ccc(Nc3ccc(C)cc3)nn2)cc1`: the corrected activity, negative = more killing was -2.33% and the z-score was -0.695.
For `COc1ccc2c(c1)c(C(C)=O)c(C)n2-c1ccccc1C`, the corrected activity, negative = more killing is -0.941% and the z-score is -0.487.
As for `C#CCN1C(=O)C(O)(CC(=O)c2ccc(OC)c(OC)c2)c2cc(Br)ccc21` (stereo not drawn), the corrected activity, negative = more killing is -5.04% and the z-score was -1.51.
`CC(=O)Nc1ccc(N=Cc2ccc(C)cc2)cc1`: the corrected activity, negative = more killing was -3.8% and the z-score is -0.8.
On the same counts, the results for `COC(=O)c1cc(Cl)c(NC(=O)c2cc3ccccc3oc2=O)cc1OC` are -1.77% and -0.79.
As for `Cc1ccc(S(=O)(=O)NCc2cc(-c3nn(C)c(=O)c4ccccc34)ccc2C)cc1`, the corrected activity, negative = more killing was -2.25% and the z-score is -0.924.
For the compound `COc1ccc(NC(=O)NCc2ccncc2)cc1`, the corrected activity, negative = more killing is -2.54% and the z-score is -1.41.
On to `CC(C)C(NC(=O)c1ccccc1)C(=O)NC1=NCCS1` (stereo not drawn), for which the corrected activity, negative = more killing was -2% and the z-score was -0.869.
With `COc1ccc(-n2c(=S)[nH]c3cc(C(=O)Nc4cc(C(N)=O)ccc4OC)ccc3c2=O)c(OC)c1`, the corrected activity, negative = more killing is -3.49% and the z-score is -1.11.
On to `CN(C(=O)Cn1ncc2c(=O)oc3ccccc3c21)c1ccc(Br)cc1`, for which the corrected activity, negative = more killing is -6.99% and the z-score is -1.72.
Turning to `O=C(c1cccc(NS(=O)(=O)Cc2ccccc2)c1)N1CCOCC1`, the corrected activity, negative = more killing is -1.7% and the z-score is -0.945.
For the compound `O=C(Nc1ccc([N+](=O)[O-])cc1)c1cc2c(=O)n3ccccc3nc2s1`, the corrected activity, negative = more killing was -3.21% and the z-score was -0.91.
On the same counts, the results for `COc1ccc(C)cc1NC(=O)c1sc2nc(C)nc(N3CCCCC3C)c2c1C` (stereo not drawn) are -3.27% and -1.75.
`CCC(Oc1ccccc1)C(=O)N1CCC(C(N)=O)CC1` (stereo not drawn): the corrected activity, negative = more killing is -2.95% and the z-score was -1.64.
Take `c1cncc(CNC23CC4CC(CC(C4)C2)C3)c1`: the corrected activity, negative = more killing was -3.27% and the z-score is -1.04.
For the compound `CCc1noc(C)c1C(=O)N1CC(C)OC(C)C1` (stereo not drawn), the corrected activity, negative = more killing is -2.62% and the z-score is -1.08.
For `CCOc1ccc(-n2c(=O)c3c(C)c(C)sc3n(CC(=O)N3CC(C)CC(C)C3)c2=O)cc1` (stereo not drawn), the corrected activity, negative = more killing was -4.39% and the z-score was -1.25.
Consider `COc1ccc(-n2c(=S)[nH]c3cc(C(=O)O)ccc3c2=O)cc1`, for which the corrected activity, negative = more killing was -5.11% and the z-score is -1.63.
Take `CC(C)NC(=O)CCNC(=O)Cn1cnc2sc3c(c2c1=O)CCCC3`: the corrected activity, negative = more killing is -6.97% and the z-score is -2.22.
As to `COc1cc(NC(=O)C(C)Oc2cccc(Cl)c2)cc(OC)c1` (stereo not drawn), the corrected activity, negative = more killing is -3.89% and the z-score is -2.16.
Take `CC(C)(C)NC(=O)CSc1nc2ccc(Cl)cc2o1`: the corrected activity, negative = more killing is -2.67% and the z-score was -0.828.
As for `CCOc1ccc(C(=O)N2CCc3cc(OC)c(OC)cc3C2)cc1`, the corrected activity, negative = more killing is -2.29% and the z-score is -0.852.
